# Test results taken from PubChem BioAssay.
# Calls of active or inactive are those of the source. Unless noted, the rule behind the calls is not given here.
# Legend:
# [1] = tested on: XIP peptide (Xip251-270) binding; assay: XIP fragment 251-270 binding compounds – biochemical, small-molecule microarray, fluorescence 635/667 nm, 0.1 µg/mL protein, primary screen (AID 1182); details: fluorescent protein binding, 635 nm, higher = more signal, called active from +8 up or from −8 down
# [2] = tested on: XIP peptide (Xip251-270); assay: compounds binding XIP fragment 251-270 – biochemical, small-molecule microarray, fluorescence 635/667 nm, 0.5 µg/mL protein, primary screen (AID 1183); details: fluorescence 635 nm, higher = more signal
# [3] = blood-stage malaria parasite viability loss – strain 3D7, DAPI fluorescence, 100 nL, primary screen (AID 1184);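 note: parasites grown inside human red blood cells in medium with human serum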; details: P. falciparum 3D7 growth, 3 d, higher = more signal
# [4] = target: Homeobox protein Hox-A13 (Mus musculus) (UniProt Q62424); assay: disruptors of Hoxa13 oligonucleotide interaction – biochemical, fluorescence polarization, labeled oligonucleotide, primary screen (AID 1185); details: Hoxa13:DNA binding, 15 min, higher = more signal, called active from +8 up or from −8 down
# Homeobox protein Hox-A13 (Mus musculus), sequence (Q62424 whole entry, looked up): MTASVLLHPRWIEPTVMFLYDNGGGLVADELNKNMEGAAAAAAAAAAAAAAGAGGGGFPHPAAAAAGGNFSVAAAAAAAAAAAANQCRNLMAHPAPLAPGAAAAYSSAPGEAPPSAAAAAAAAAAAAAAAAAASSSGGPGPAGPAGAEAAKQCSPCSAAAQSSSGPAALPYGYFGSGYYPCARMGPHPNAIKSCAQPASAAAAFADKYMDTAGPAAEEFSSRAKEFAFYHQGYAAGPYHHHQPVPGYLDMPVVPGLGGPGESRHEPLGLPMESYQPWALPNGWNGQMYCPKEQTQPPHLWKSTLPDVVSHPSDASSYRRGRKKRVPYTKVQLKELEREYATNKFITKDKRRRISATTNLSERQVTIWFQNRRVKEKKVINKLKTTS
# [5] = blockers of DNA damage checkpoint Chk1 activation – imaging, HeLa, hydroxyurea, phospho-Chk1 antibody, percent positive cells, primary screen (AID 1186); details: hydroxyurea-induced phospho-Chk1 immunofluorescence imaging, higher = more signal
# [6] = blockers of DNA damage checkpoint Chk1 activation – imaging, HeLa, hydroxyurea, phospho-Chk1 nuclear intensity, primary screen (AID 1187); details: hydroxyurea-induced phospho-Chk1 immunofluorescence imaging, higher = more signal
SMILES,composite z-score [1],composite z-score [2],z-score [3],z-score [4],z-score [5],z-score [6]
COc1cccc(C)c1NC(=O)O[C@H]1[C@H](OC(=O)Nc2ccccc2-c2ccccc2)[C@H](OC(=O)Nc2ccccc2-c2ccccc2)[C@@H](OC)O[C@@H]1CO,0.201 (inactive),0.729,-2.51,-1.28 (inactive),-0.8 (inactive),-1.12 (inactive)
CCCC=C(CCC)[C@@H](NC(=O)C(C)(C)C)c1ccc(C(=O)OC)cc1,0.158 (inactive),-0.227,-1.47,-0.168 (inactive),-0.75 (inactive),-0.977 (inactive)
[N-]=[N+]=Nc1ccccc1C[C@@]1(C(N)=O)N=C(c2ccc(OCCCO)cc2)O[C@@H]1c1ccccc1N=[N+]=[N-],1.28 (inactive),0.763,-2.67,-5.05 (inactive),-0.0618 (inactive),0.233 (inactive)
COc1cccc(C)c1NC(=O)O[C@H]1[C@H](OC(=O)Nc2ccc3c(c2)OCO3)[C@@H](OC(=O)Nc2ccc3c(c2)OCO3)[C@@H](OC)O[C@@H]1CO,0.519 (inactive),-0.0963,-2.44,-10.8 (active),-0.088 (inactive),-0.224 (inactive)
CCOC(=O)C1=CC[C@@H](c2ccccc2F)N(S(=O)(=O)c2ccc(C)cc2)[C@H]1c1ccccc1,-0.0895 (inactive),0.563,-2.02,1.41 (inactive),0.0286 (inactive),-0.82 (inactive)
COc1ccc([Si](C)(C)[C@@H]2[C@@H](CCO)O[C@]3(C(=O)N(Cc4ccccc4)c4ccc(N5C(=O)c6cccc7cccc5c67)cc43)[C@H]2C)cc1,0.533 (inactive),0.541,-2.76,-0.268 (inactive),-0.991 (inactive),-0.379 (inactive)
CC(C)[Si]1(C(C)C)OCc2cc(-c3ccc(-c4ccc(Cl)c(Cl)c4)o3)nc(-c3ccccc3)c21,-0.325 (inactive),0.716,0.138,-2.02 (inactive),-0.611 (inactive),-0.577 (inactive)
[N-]=[N+]=NCc1ccccc1C[C@@]1(C(N)=O)N=C(c2ccc(OCCCO)cc2)O[C@@H]1c1ccccc1,0.755 (inactive),0.237,-1.83,-5.03 (inactive),0.107 (inactive),0.221 (inactive)
COc1cc(NN2C(C(O)c3ccc(N(C)C)cc3)C=CC3C(=O)N(c4ccccc4)C(=O)C32)cc(OC)c1OC (centres undefined),0.596 (inactive),0.0721,-0.289,-4.2 (inactive),0.111 (inactive),-0.0651 (inactive)
CS(=O)(=O)CCOC(=O)C1=CC(c2ccc(CO)cc2)=CC(C2CC2)N(Cc2sc3ccccc3c2Cl)C=C1C(=O)OCCS(C)(=O)=O (centres undefined),0.766 (inactive),0.492,-3.02,0.0711 (inactive),-0.27 (inactive),0.137 (inactive)
CC(C)NC(=O)[C@@]1(C)c2ccccc2C(=O)N(Cc2ccc(OC(F)(F)F)cc2)[C@H]1c1ccc(CO)cc1,0.697 (inactive),0.836,-1.75,-3.07 (inactive),-0.0939 (inactive),-0.0444 (inactive)
CCCNC(=O)[C@@]1(C)c2ccccc2C(=O)N(c2ccc(C)cn2)[C@H]1c1ccc(CO)cc1,0.635 (inactive),0.386,1.01,-1.63 (inactive),0.0068 (inactive),-0.172 (inactive)
Cc1ccc(S[C@]2(C(=O)NCc3ccccc3)CC(=O)N(C3CCCCC3)[C@@H]2c2ccc(CO)cc2I)cc1,0.2 (inactive),0.742,-2.17,-2.37 (inactive),0.355 (inactive),0.557 (inactive)
CCCN1C(=O)[C@]2(Cc3ccccc31)N=C(c1ccc(OCCCO)cc1)O[C@@H]2c1ccccc1,-0.0074 (inactive),0.763,-2.32,-6.66 (inactive),0.0183 (inactive),0.825 (inactive)
CC(C)[Si](C#C[Si](C(C)C)(C(C)C)C(C)C)(O[C@H](c1ccccc1)c1cn(Cc2ccccc2)nn1)C(C)C,-0.464 (inactive),-0.0753,-0.122,0.371 (inactive),-0.269 (inactive),-0.216 (inactive)
CN(C)C(=O)[C@]1(CCC(=O)OC(C)(C)C)N=C(c2ccc(OCCCO)cc2)O[C@@H]1c1ccccc1CN=[N+]=[N-],0.0464 (inactive),0.649,-2.39,-4.57 (inactive),-0.165 (inactive),0.152 (inactive)
COCC(=C=CC[C@H](O)c1ccccc1OCCO)C[C@H](O)c1ccccn1,-0.488 (inactive),0.0608,-0.259,-4.52 (inactive),-2.25 (inactive),-1.6 (inactive)

SMILES,composite z-score [1],composite z-score [2],z-score [3],z-score [4],z-score [5],z-score [6]
CN(C)C(=O)[C@@]1(Cc2ccccc2CN=[N+]=[N-])N=C(c2ccc(OCCCO)cc2)O[C@H]1c1ccccc1N=[N+]=[N-],0.458 (inactive),0.822,-2.02,-0.638 (inactive),-0.0351 (inactive),-0.336 (inactive)
CCCCCN1CC=CC23O[C@@H]4/C=C\CCCOC(=O)C4[C@H]2C(=O)N(C(C)CO)[C@@H]3C1=O (some centres undefined),0.221 (inactive),0.106,0.266,-3.74 (inactive),-0.107 (inactive),0.37 (inactive)
CCOC(=O)[C@@H]1CCCCN1C(=O)C(=O)OC,0.636 (inactive),0.271,1.99,0.731 (inactive),0.284 (inactive),-0.0933 (inactive)
COc1ccc([Si](C)(C)[C@@H]2[C@@H](CC(=O)N(CCO)Cc3ccccc3)O[C@]3(C(=O)N(Cc4cccc(N5CCCCC5=O)c4)c4ccccc43)[C@H]2C)cc1,0.0247 (inactive),0.709,-2.44,-1.13 (inactive),0.405 (inactive),0.797 (inactive)
COc1ccc([Si](C)(C)[C@@H]2[C@@H](CCO)O[C@]3(C(=O)N(Cc4ccccc4)c4ccc(NC(=O)[C@H](C)O)cc43)[C@H]2C)cc1,0.816 (inactive),0.606,-2.83,-6.12 (inactive),-0.178 (inactive),-0.305 (inactive)
CCOC(=O)C1=C[C@@H](C(C)(C)C)N(S(=O)(=O)c2ccc(C)cc2)[C@H]1c1cccc2ccccc12,-0.247 (inactive),0.236,-1.93,0.961 (inactive),0.721 (inactive),0.521 (inactive)
Cc1ccc(NN2C(C(O)c3c(F)cccc3Cl)C=CC3C(=O)N(C4CCCCC4)C(=O)C32)cc1 (centres undefined),-0.391 (inactive),0.696,-0.216,-3.84 (inactive),-0.0771 (inactive),-0.369 (inactive)
COC(=O)[C@@]1(Cc2ccc(OC)cc2)[C@H]2c3cc(C(=O)N4CCCC4)n(CCO)c3C[C@H]2CN1C(=O)c1ccccc1,0.675 (inactive),0.643,-1.72,-5.06 (inactive),1.33 (inactive),0.404 (inactive)
O=C1[C@H]2C=C(I)[C@H](C[C@@H]2OCCOCCO)[C@@]12CO2,0.0014 (inactive),-0.0714,0.79,0.122 (inactive),0.363 (inactive),0.401 (inactive)
CC[C@@H]1C=C(C(=O)O)[C@H](c2ccccc2)N1S(=O)(=O)c1ccc(C)cc1,0.336 (inactive),0.504,1.78,-3.56 (inactive),0.504 (inactive),0.227 (inactive)
O=C1C[C@]2(c3ccc([N+](=O)[O-])cc3)C(=O)N(C3CC3)c3cc(CO)ccc3[C@H]2N1CC12CC3CC(CC(C3)C1)C2,0.196 (inactive),0.463,-1.38,-0.902 (inactive),-0.0994 (inactive),-0.497 (inactive)
COCCOC(=O)N1C(=O)[C@@]2(c3cc(C#CC4(O)CCCCCC4)ccc31)[C@H](c1ccc(O)cc1)N1[C@H](c3ccccc3)[C@H](c3ccccc3)OC(=O)[C@H]1[C@@H]2C(=O)N1CCN(c2ncccn2)CC1,0.0849 (inactive),0.699,-1.99,-1.62 (inactive),0.13 (inactive),0.232 (inactive)
CCOC(=O)C[C@H]1[C@H](OC(=O)Cc2ccc3c(c2)OCO3)[C@@H](NC(=O)C2CCCCC2)c2cc(OCCCO)ccc2N1C(=O)c1ccccc1,-0.137 (inactive),0.514,-0.201,-3.57 (inactive),-0.296 (inactive),-0.176 (inactive)
Cn1cccc1C(O)C1C=CC2C(=O)N(c3ccccc3)C(=O)C2N1Nc1ccccc1 (centres undefined),0.622 (inactive),0.801,-0.255,-4.04 (inactive),0.121 (inactive),-0.436 (inactive)
C#CCN(Cc1ccccc1Br)[C@H](/C=C/c1ccccc1)[C@@H](O)Cc1ccccc1,-0.368 (inactive),-0.115,-0.717,-0.384 (inactive),-0.162 (inactive),0.103 (inactive)
O=C(NCc1ccc(F)cc1)[C@H]1C[C@H]2C(=O)NCC(=O)N2[C@H]1c1ccc(O)cc1,0.981 (inactive),0.842,-0.16,-1.87 (inactive),-0.339 (inactive),-0.45 (inactive)
O=C1NC(=O)C2C1C=CC(C(O)c1ccco1)N2Nc1ccc(Cl)cc1Cl (centres undefined),-0.101 (inactive),0.634,-0.461,-5.4 (inactive),0.54 (inactive),0.408 (inactive)
